Growth data for eleven compounds are collected here from PubChem BioAssay (NCI).

About 83,000 compounds went through this panel and 20% of them were active in at least one assay; those are over-represented in the sample as a whole.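 Cells were grown in 96-well plates and exposed to the test compound at a single concentration for 48 hours; results are reported as percent growth, with values below 10 considered active.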 Unmarked numbers belong to inactive results. The source made the active and inactive calls.

Some test systems named below: NCI-H23 lung; NCI-H226 lung; NCI-H322M lung; HOP-62 NSCLC; NCI-H460 lung; HOP-92 NSCLC; NCI-H522 lung; A549/ATCC NSCLC; 786-0 renal; COLO 205 colon; DU-145 prostate; MALME-3M melanoma; MDA-MB-231 breast; RXF 393 renal; SF-268 CNS; SF-295 CNS; SF-539 CNS; UACC-257 melanoma; M14 melanoma.
Holding throughout (experiment): NCI-60 one-dose screen, 48 h (100 = growth as untreated, 0 = no growth, -100 = all killed)
Holding throughout (conditions): 10 µM unless noted

Consider `COc1ccc(C(=O)/C=C/c2ccc(Cl)c(Cl)c2)cc1S(N)(=O)=O`, for which the growth in the assay on NCI-H23 lung is -23.6% (active); in the assay with NCI-H226 lung, 25.5%; with NCI-H322M lung it was 21.3%; in the assay on HOP-62 NSCLC, -47.1% (active); with NCI-H460 lung, 7.22% (active); in the assay on HOP-92 NSCLC it was 31.2%. The growth in the assay with NCI-H522 lung was -47.2% (active); with A549/ATCC NSCLC it was 11.2%; in the assay with 786-0 renal, -94.4% (active); with COLO 205 colon, -75.9% (active); with DU-145 prostate, 25.2%; in the assay with MALME-3M melanoma, 28%. The growth in the assay with MDA-MB-231 breast is 20.7%; with RXF 393 renal, -69.2% (active); with SF-268 CNS it was 24.6%; in the assay on SF-295 CNS, 7.4% (active); with SF-539 CNS, -86.5% (active); with UACC-257 melanoma it was 1.95% (active). In addition, the growth in the assay on M14 melanoma was -70.9% (active).
For `CN1CCN(c2ccc(C(=O)/C=C/c3cc(C(F)(F)F)cc(C(F)(F)F)c3)cc2)CC1`, the growth was -66.2% (active) in the assay on NCI-H23 lung; -42.9% (active) with NCI-H226 lung; -81.7% (active) with NCI-H322M lung; -74.9% (active) in the assay with HOP-62 NSCLC; -40.8% (active) in the assay with NCI-H460 lung; -55.2% (active) in the assay on HOP-92 NSCLC. Further, the growth was -69.6% (active) with NCI-H522 lung; -87.8% (active) with A549/ATCC NSCLC; -97.9% (active) with 786-0 renal; -83.4% (active) in the assay on COLO 205 colon; -73.9% (active) in the assay on DU-145 prostate; -86.5% (active) with MALME-3M melanoma. The growth is -89.9% (active) in the assay with MDA-MB-231 breast; -86.7% (active) in the assay with RXF 393 renal; -51% (active) in the assay with SF-268 CNS; -86.4% (active) in the assay with SF-295 CNS; -97% (active) in the assay with SF-539 CNS; -88.9% (active) in the assay on UACC-257 melanoma. Besides, the growth with M14 melanoma is -97.4% (active).
Take `COc1ccc(C(=O)/C=C/c2cc3c(cc2Br)OCO3)cc1S(N)(=O)=O`: the growth with NCI-H23 lung was -31.1% (active); with NCI-H226 lung it was 13.5%; in the assay with NCI-H322M lung, 6.66% (active); in the assay on HOP-62 NSCLC, -38.4% (active); in the assay on NCI-H460 lung, -0.316% (active); in the assay with HOP-92 NSCLC, 15.4%. Moreover, the growth in the assay with NCI-H522 lung was -46.3% (active); in the assay on A549/ATCC NSCLC it was 0.453% (active); with 786-0 renal, -40.4% (active); in the assay with COLO 205 colon, -69% (active); in the assay with DU-145 prostate, -0.788% (active); in the assay on MALME-3M melanoma it was 23.8%. Moreover, the growth in the assay with MDA-MB-231 breast was 23.7%; with RXF 393 renal, -58.2% (active); in the assay with SF-268 CNS, 18.1%; in the assay on SF-295 CNS it was -22.8% (active); in the assay with SF-539 CNS it was -89.2% (active); with UACC-257 melanoma, 63.6%. Further, in the assay on M14 melanoma, the growth is -71.2% (active).
In the case of `O=C(NNc1nc2cc(F)ccc2n2c(CN3CC4CNCC4C3)ccc12)c1ccncn1` (centres undefined), the growth in the assay on NCI-H23 lung was 30.7%; in the assay on NCI-H226 lung, 7.23% (active); in the assay with NCI-H322M lung, 30.8%; in the assay on HOP-62 NSCLC it was 38.3%; with NCI-H460 lung, 5.26% (active); with HOP-92 NSCLC, 34.5%. For the same compound, the growth in the assay with NCI-H522 lung is 32.1%; in the assay with A549/ATCC NSCLC it was 17.8%; in the assay with 786-0 renal it was -2.41% (active); in the assay with COLO 205 colon, 10%; in the assay on DU-145 prostate, 42.1%; in the assay with MALME-3M melanoma, 22.5%. Also, the growth with MDA-MB-231 breast was 27.5%; with RXF 393 renal, 64.1%; with SF-268 CNS, 28.3%; in the assay with SF-295 CNS, 2.58% (active); in the assay with SF-539 CNS it was -10.3% (active); in the assay on UACC-257 melanoma, 12.1%. The growth in the assay on M14 melanoma was -15.6% (active).
Consider `COc1ccc(C(=O)/C=C/c2ccccc2Cl)cc1S(N)(=O)=O`, for which the growth in the assay with NCI-H23 lung was 117%; with NCI-H226 lung it was 106%; in the assay on NCI-H322M lung it was 102%; with HOP-62 NSCLC, 124%; with NCI-H460 lung it was 103%; in the assay on HOP-92 NSCLC, 102%. For the same compound, the growth was 102% with NCI-H522 lung; 112% in the assay with A549/ATCC NSCLC; 104% with 786-0 renal; 106% in the assay with COLO 205 colon; 117% in the assay with DU-145 prostate; 93.9% with MALME-3M melanoma. For the same compound, the growth with MDA-MB-231 breast was 91.9%; in the assay on RXF 393 renal, 124%; in the assay with SF-268 CNS, 92.1%; in the assay on SF-295 CNS, 89.2%; in the assay with SF-539 CNS, 97.5%; with UACC-257 melanoma, 120%. Further, in the assay with M14 melanoma, the growth is 109%.
Consider `O=C(NNc1nc2cc(C(F)(F)F)ccc2n2cccc12)c1cnccn1`, for which the growth in the assay on NCI-H23 lung was -27.5% (active); in the assay with NCI-H226 lung, -53.5% (active); in the assay on NCI-H322M lung, -13.6% (active); in the assay on HOP-62 NSCLC, -73.4% (active); with NCI-H460 lung, -30.3% (active); in the assay on HOP-92 NSCLC, -74% (active). For the same compound, the growth in the assay with NCI-H522 lung was -60.2% (active); in the assay with A549/ATCC NSCLC, -60.5% (active); in the assay with 786-0 renal, -99.1% (active); with COLO 205 colon it was -72.3% (active); in the assay with DU-145 prostate it was -57.5% (active); in the assay with MALME-3M melanoma, -57.2% (active). Also, the growth was -66.8% (active) in the assay with MDA-MB-231 breast; -74% (active) in the assay on RXF 393 renal; -53.4% (active) in the assay on SF-268 CNS; -92.1% (active) in the assay with SF-295 CNS; -83% (active) in the assay on SF-539 CNS; -83.9% (active) in the assay on UACC-257 melanoma. The growth in the assay on M14 melanoma was -81.9% (active).
For the compound `O=C1C(=Nc2ccc(F)c(Cl)c2)c2cccc3cccc1c23`, the growth with NCI-H23 lung is 90.9%; with NCI-H226 lung, 91.9%; in the assay on NCI-H322M lung, 85.2%; with HOP-62 NSCLC it was 81.2%; in the assay with NCI-H460 lung, 78%; with HOP-92 NSCLC it was 96.9%. The growth is 104% with NCI-H522 lung; 89.6% in the assay on A549/ATCC NSCLC; 91.8% in the assay with 786-0 renal; 94% in the assay with COLO 205 colon; 80.3% in the assay on DU-145 prostate; 49.8% with MALME-3M melanoma. Further, the growth in the assay with MDA-MB-231 breast is 59.6%; in the assay with RXF 393 renal, 107%; with SF-268 CNS, 68.6%; in the assay on SF-295 CNS, 47.3%; in the assay with SF-539 CNS it was 26.8%; in the assay with UACC-257 melanoma, 49%. The growth with M14 melanoma is 63.2%.
Turning to `Cc1cnc(C(=O)NNc2nc3cc(F)ccc3n3c(C(=O)N4CC5CC(C4)N5)ccc23)cn1`, the growth with NCI-H23 lung is 51.1%; with NCI-H226 lung it was 12.5%; in the assay with NCI-H322M lung it was 35.4%; in the assay with HOP-62 NSCLC, 59.3%; in the assay on NCI-H460 lung, 9.91% (active); in the assay on HOP-92 NSCLC, 65.2%. The growth in the assay on NCI-H522 lung is 57.8%; in the assay with A549/ATCC NSCLC, 25.4%; in the assay on 786-0 renal, -2.57% (active); in the assay with COLO 205 colon it was 10.5%; in the assay on DU-145 prostate, 48.8%; with MALME-3M melanoma, 43%. For the same compound, the growth in the assay with MDA-MB-231 breast is 43.7%; in the assay on RXF 393 renal it was 60.4%; in the assay on SF-268 CNS it was 33.9%; in the assay with SF-295 CNS, 11%; in the assay on SF-539 CNS, 8.21% (active); in the assay on UACC-257 melanoma, 25.5%. Moreover, in the assay with M14 melanoma, the growth was -22.8% (active).
As to `CN1CCN(Cc2ccc(C(=O)Nc3cccc(C#Cc4cccc5[nH]nc(N)c45)c3)cc2C(F)(F)F)CC1`, the growth was -87.3% (active) with NCI-H23 lung; -84% (active) with NCI-H226 lung; -98.3% (active) in the assay with NCI-H322M lung; -90.1% (active) with HOP-62 NSCLC; -25.3% (active) in the assay with NCI-H460 lung; -87.7% (active) with HOP-92 NSCLC. Moreover, the growth was -64.3% (active) in the assay on NCI-H522 lung; -88.8% (active) in the assay with A549/ATCC NSCLC; -99.4% (active) with 786-0 renal; -87% (active) with COLO 205 colon; -68% (active) with DU-145 prostate; -82.6% (active) in the assay with MALME-3M melanoma. In addition, the growth in the assay on MDA-MB-231 breast is -90.8% (active); with RXF 393 renal, -93.6% (active); with SF-268 CNS it was -59% (active); in the assay with SF-295 CNS, -93.4% (active); in the assay with SF-539 CNS, -97.5% (active); with UACC-257 melanoma, -94.7% (active). The growth in the assay on M14 melanoma is -95.6% (active).
In the case of `Nc1n[nH]c2cccc(C#Cc3cccc(NC(=O)c4cccc(Cl)c4)c3)c12`, the growth is 38.2% with NCI-H23 lung; 45.8% in the assay with NCI-H226 lung; 49.1% in the assay on NCI-H322M lung; 33.6% with HOP-62 NSCLC; 24.7% in the assay on NCI-H460 lung; 9.55% (active) with HOP-92 NSCLC. Moreover, the growth is 11.4% in the assay with NCI-H522 lung; 24.7% with A549/ATCC NSCLC; 11.2% in the assay with 786-0 renal; 19.2% with COLO 205 colon; 55.8% in the assay on DU-145 prostate; 46.4% in the assay with MALME-3M melanoma. Further, the growth with MDA-MB-231 breast was 9.79% (active); with RXF 393 renal, -14.7% (active); in the assay with SF-268 CNS it was 41.1%; in the assay with SF-295 CNS it was 15.3%; with SF-539 CNS, 8.74% (active); in the assay on UACC-257 melanoma, 48.5%. Also, in the assay with M14 melanoma, the growth is 15.9%.
In the case of `COc1ccc(C(=O)/C=C/c2cccnc2)cc1S(N)(=O)=O`, the growth in the assay with NCI-H23 lung was 22.3%; with NCI-H226 lung, 77.3%; in the assay on NCI-H322M lung, 52%; in the assay on HOP-62 NSCLC, 27.5%; with NCI-H460 lung, 19.9%; with HOP-92 NSCLC, 56.5%. Also, the growth with NCI-H522 lung was -67.8% (active); in the assay on A549/ATCC NSCLC it was 42.7%; in the assay on 786-0 renal, 50.4%; in the assay with COLO 205 colon it was 23.9%; with DU-145 prostate, 22%; in the assay on MALME-3M melanoma, 77.5%. Also, the growth in the assay on MDA-MB-231 breast is 60.5%; in the assay with RXF 393 renal it was 54.1%; with SF-268 CNS it was 44.4%; in the assay with SF-295 CNS, 38.9%; in the assay with SF-539 CNS, 3.62% (active); with UACC-257 melanoma, 72.1%. Further, the growth in the assay on M14 melanoma is 66.2%.
